Test results as given in PubChem BioAssay AID1159580 (chemical genetic matrix, 2015).
Where “and” joins values, the source holds several entries; their conditions need not be identical. Equal values may be shown once. The whole screen tested about 5,500 compounds, of which about 2,000 (36%) were called active. Not shown: some 18% with an inconclusive outcome. Rule as the data show it: active = normalized growth mostly below about 0.91 (no sharp cut-off); inconclusive = no clear call, values can overlap the other calls; inactive = mostly above about 0.92. The list shows a part of the results.

Test: chemical genetic growth profiling, strain panel (AID 1159580);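 also: tested at 20 µM; growth read once vehicle control cultures reached saturation at 30 °C; 1 = growth at the plate median or of vehicle wells; lower values mean less growth of the strain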
Settings: S. cerevisiae deletion strains, growth OD

Measured: normalized growth

COc1ccc2c(c1)OC[C@@H](Cc1ccc(OC)c(OC)c1)[C@@H]2O
inactive: locus YAL013W, strain DEP1, active compounds read low 1.01 | locus YAL021C, strain ccr4, active compounds read low 0.999 | locus YAL026C, strain drs2, active compounds read low 1 | locus YAL030W, strain snc1, active compounds read low 0.994 | locus YBL061C, strain skt5, active compounds read low 0.99 | locus YBR009C, strain hhf1, active compounds read low 0.98 | locus YBR021W, strain FUR4, active compounds read low 0.984 | locus YBR023C, strain chs3, active compounds read low 0.998 | locus YBR171W, strain sec66, active compounds read low 0.99 | locus YBR229C, strain ROT2, active compounds read low 1 | locus YBR231C, strain swc5, active compounds read low 1 | locus YBR279W, strain paf1, active compounds read low 1 | locus YCL011C, strain gbp2, active compounds read low 1 | locus YCL016C, strain dcc1, active compounds read low 0.999 | locus YCL029C, strain bik1, active compounds read low 0.988 | locus YCL069W, strain vba3, active compounds read low 0.996 | locus YCR088W, strain abp1, active compounds read low 0.983 | locus YDL005C, strain med2, active compounds read low 0.975 | locus YDL035C, strain GPR1, active compounds read low 0.99 | locus YDL040C, strain nat1, active compounds read low 0.994 | locus YDL074C, strain BRE1, active compounds read low 0.982 | locus YDL101C, strain DUN1, active compounds read low 1.01 | locus YDL134C, strain PPH21, active compounds read low 1 | locus YDL185W, strain tfp1, active compounds read low 0.997 | locus YDL192W, strain arf1, active compounds read low 0.988 | locus YDR001C, strain nth1, active compounds read low 0.998 | locus YDR069C, strain doa4, active compounds read low 0.996 | locus YDR101C, strain arx1, active compounds read low 0.983 | locus YDR150W, strain NUM1, active compounds read low 1 | locus YDR159W, strain sac3, active compounds read low 0.94 | locus YDR162C, strain NBP2, active compounds read low 0.999 | locus YDR195W, strain ref2 0.973 | locus YDR297W, strain sur2, active compounds read low 0.985 | locus YDR318W, strain mcm21, active compounds read low 0.96 | locus YDR334W, strain swr1, active compounds read low 1.01 | locus YDR335W, strain msn5, active compounds read low 1.01 | locus YDR388W, active compounds read low 0.985 | locus YDR392W, strain spt3, active compounds read low 0.91 | locus YDR502C, strain sam2, active compounds read low 0.977 | locus YEL003W, strain gim4, active compounds read low 1 | locus YEL037C, strain rad23, active compounds read low 1.01 | locus YEL061C, strain CIN8 (second series), active compounds read low 1 | locus YEL061C, strain CIN8, active compounds read low 0.999 | locus YER015W, strain faa2, active compounds read low 1 | locus YER016W, strain bim1, active compounds read low 0.986 | locus YER110C, active compounds read low 0.996 | locus YER111C, strain swi4, active compounds read low 0.998 | locus YER155C, strain BEM2 (second series), active compounds read low 0.99 | locus YER155C, strain BEM2, active compounds read low 0.976 | locus YER167W, strain BCK2, active compounds read low 0.958 | locus YFR010W, strain ubp6, active compounds read low 0.998 | locus YGL078C, strain dbp3, active compounds read low 0.996 | locus YGL086W, strain mad1, active compounds read low 0.978 | locus YGL167C, strain pmr1, active compounds read low 0.977 | locus YGL173C, strain kem1, active compounds read low 1 | locus YGL227W, strain vid30, active compounds read low 0.992 | locus YGL240W, strain doc1, active compounds read low 1.02 | locus YGL248W, strain PDE1, active compounds read low 0.996 | locus YGL253W, strain hxk2, active compounds read low 1.02 | locus YGR078C, strain PAC10, active compounds read low 1.01 | locus YGR135W, strain pre9, active compounds read low 0.997 | locus YGR229C, strain SMI1, active compounds read low 0.993 | locus YGR252W, strain gcn5, active compounds read low 0.922 | locus YHR013C, strain ard1, active compounds read low 0.966 | locus YHR027C, strain rpn1, active compounds read low 1.02 | locus YHR030C, strain SLT2, active compounds read low 0.995 and 1.01 | locus YHR079C, strain IRE1 (second series), active compounds read low 0.981 | locus YHR079C, strain IRE1, active compounds read low 1.01 | locus YHR094C, strain hxt1, active compounds read low 0.989 | locus YHR129C, strain ARP1, active compounds read low 0.993 | locus YHR142W, strain chs7, active compounds read low 1.01 | locus YHR200W, strain rpn10, active compounds read low 0.987 | locus YIL066C, strain RNR3, active compounds read low 1 | locus YIL073C, strain SPO22, active compounds read low 0.998 | locus YIL125W, strain kgd1, active compounds read low 0.996 | locus YIR030C, strain dcg1, active compounds read low 0.986 | locus YJL092W, strain hpr5, active compounds read low 0.994 | locus YJL095W, strain BCK1 (second series), active compounds read low 1 | locus YJL095W, strain BCK1, active compounds read low 0.989 and 0.952 | locus YJL115W, strain asf1, active compounds read low 1 | locus YJL129C, strain trk1, active compounds read low 0.94 | locus YJL134W, strain LCB3, active compounds read low 1 | locus YJL154C, strain vps35, active compounds read low 1 | locus YJL164C, strain tpk1, active compounds read low 0.99 | locus YJL166W, strain qcr8, active compounds read low 1.01 | locus YJL168C, strain set2, active compounds read low 0.99 | locus YJL187C, strain SWE1 (second series), active compounds read low 1 | locus YJL187C, strain SWE1, active compounds read low 0.998 | locus YJR043C, strain POL32, active compounds read low 0.953 | locus YJR066W, strain TOR1, active compounds read low 0.975
active: locus YDR137W, strain rgp1, active compounds read low 0.802
